Experimental data reported in PubChem BioAssay (NCI).
About 79,000 compounds went through this panel and 15% of them were active in at least one assay; those are over-represented in the sample as a whole. The source made the active and inactive calls. Cut-off read from the data, not from the text of the source: active = growth inhibition above about 70%; inactive = the rest.

What was measured:
[1] = NCI Yeast Anticancer Drug Screen. Data for the rad52 strain (AID 147);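 note: 0% = growth of vehicle-treated control cultures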; conditions: S. cerevisiae rad52 mutant growth inhibition, active compounds read high
Outline: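 The repair-mutant yeast strain was incubated with compounds, then growth was read and inhibition derived relative to vehicle.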

[2] = NCI Yeast Anticancer Drug Screen. Data for the wt1 strain (AID 149);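 note: 0% = growth of vehicle-treated wt1 cultures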; conditions: S. cerevisiae wt1 strain (SPY 50644) growth inhibition, active compounds read high
Outline: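 The wt1 strain was treated with compounds, and growth was compared with vehicle-treated cultures to give inhibition.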

[3] = NCI Yeast Anticancer Drug Screen. Data for the rad50EPP+ strain (AID 151);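 note: 0% = growth of vehicle-treated control cultures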; conditions: S. cerevisiae rad50 mutant strain, active compounds read high
Outline: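 Vehicle-normalised growth inhibition; rad50EPP+ yeast strain, altered in DNA damage repair, compound-treated.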

[4] = NCI Yeast Anticancer Drug Screen. Data for the mgt1 strain (AID 153); conditions: S. cerevisiae mgt1 mutant growth inhibition, active compounds read high
Outline: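 Vehicle-normalized growth inhibition is determined in mgt1 yeast, a strain selected for a defined alteration in DNA repair or cell cycle control.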

[5] = NCI Yeast Anticancer Drug Screen. Data for the rad50 strain (AID 155);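 note: 0% = growth of vehicle-only cultures of the same strain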; conditions: S. cerevisiae rad50 strain growth inhibition, active compounds read high
Outline: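 Cells are treated with compound, grown, and their growth is then scored against vehicle-only cultures of the same repair-deficient yeast strain.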

[6] = NCI Yeast Anticancer Drug Screen. Data for the mec2-1 strain (AID 157); conditions: S. cerevisiae mec2-1 strain, active compounds read high
Outline: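 Mutant yeast (mec2-1) grown with compound; growth inhibition relative to vehicle control reported.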

[7] = NCI Yeast Anticancer Drug Screen. Data for the rad14 strain (AID 159);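 note: 0% = growth of vehicle-treated control cultures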; conditions: S. cerevisiae rad14 strain growth inhibition, active compounds read high
Outline: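 Readout: yeast growth inhibition, referenced to vehicle-only cultures. Strain bears a defined alteration in DNA damage repair.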

[8] = NCI Yeast Anticancer Drug Screen. Data for the sgs1 mgt1 strain (AID 161);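 note: 0% = growth of cultures given vehicle only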; conditions: S. cerevisiae sgs1 mgt1 strain, active compounds read high
Outline: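 Yeast cells carrying a defined DNA-repair defect were exposed to test compounds. Growth inhibition was measured relative to vehicle-treated controls.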

[9] = NCI Yeast Anticancer Drug Screen. Data for the CLN2oe strain (AID 163);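 note: 0% = growth of vehicle-only control cultures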; conditions: S. cerevisiae CLN2oe strain, active compounds read high
Outline: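 Compounds are applied to yeast harbouring a defined cell-cycle control change; reduced growth compared with vehicle-treated controls gives the value.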

[10] = NCI Yeast Anticancer Drug Screen. Data for the cln2 rad14 strain (AID 165);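 note: 0% = growth equal to vehicle treated cultures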; conditions: S. cerevisiae cln2 rad14 strain, active compounds read high
Outline: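 Readout is yeast growth inhibition versus vehicle-treated controls, using a strain with cln2 and rad14 alterations exposed to compound.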

[11] = NCI Yeast Anticancer Drug Screen. Data for the bub3 strain (AID 167); conditions: S. cerevisiae bub3 mutant strain, active compounds read high
Outline: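 Part of a panel of yeast mutants defective in DNA damage repair or cell cycle regulation. Each strain is grown with compound, and inhibition is calculated relative to solvent-treated cultures.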

[12] = NCI Yeast Anticancer Drug Screen. Data for the mlh1 strain (AID 171);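 note: 0% = growth of vehicle-treated control cultures of the same strain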; conditions: S. cerevisiae mlh1 strain growth inhibition, active compounds read high
Outline: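 Measured: yeast growth. Reference: vehicle-treated controls. Organism: strain with a defined alteration affecting DNA damage repair or cell cycle control, treated with compound.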

[13] = NCI Yeast Anticancer Drug Screen. Data for the sgs1 strain (AID 173);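 note: 0% = growth of vehicle-only control cultures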; conditions: S. cerevisiae sgs1 mutant, active compounds read high
Outline: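 Each compound was added to cultures of the altered yeast strain. Growth was recorded, and inhibition was derived by comparison with vehicle controls.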

[14] = NCI Yeast Anticancer Drug Screen. Data for the mlh1 rad18 strain (AID 175); conditions: S. cerevisiae mlh1 rad18 strain growth inhibition, active compounds read high
Outline: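 Genetically defined yeast (DNA repair-deficient) exposed to compounds; growth inhibition determined relative to vehicle.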

[15] = NCI Yeast Anticancer Drug Screen. Data for the rad18 strain (AID 177); conditions: S. cerevisiae rad18 mutant growth inhibition, active compounds read high
Outline: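 Vehicle-treated cultures served as the baseline for scoring compound-induced growth inhibition in DNA-repair-mutant yeast.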

[16] = NCI Yeast Anticancer Drug Screen. Data for the wt2 strain (AID 169);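 note: 0% = growth of vehicle-treated yeast cultures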; conditions: S. cerevisiae wt2 strain growth inhibition, active compounds read high
Outline: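 Against vehicle-treated controls, the growth of yeast exposed to each compound was compared, and the inhibition was recorded.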

[17] = at 5.0 µM (retest, dose inferred, filed as 0.5)
[18] = at 50.0 µM (retest, dose inferred, filed as 5.0)

Measured: growth inhibition

CN=C(N)N/N=C/c1ccc2c(c1)Cc1ccccc1-2
inactive: [1]; at 1.2 µM 6% | [1]; at 3.7 µM 19% | [1]; at 11.0 µM 20% | [1]; at 33.0 µM 31% | [2]; at 1.2 µM 0% | [2]; at 3.7 µM 17% | [2]; at 11.0 µM 4% | [2]; at 33.0 µM 8% | [2]; at 100.0 µM 44% | [3]; at 1.2 µM -6% | [3]; at 3.7 µM 12% | [3]; at 11.0 µM 23% | [3]; at 33.0 µM 32% | [4]; at 1.2 µM -11% | [4]; at 3.7 µM -2% | [4]; at 11.0 µM 1% | [4]; at 33.0 µM 14% | [5]; at 1.2 µM -7% | [5]; at 3.7 µM -9% | [5]; [17] 10% | [5]; at 11.0 µM -12% | [5]; at 33.0 µM -2% | [5]; [18] 64% | [6]; at 1.2 µM 9% | [6]; at 3.7 µM -4% | [6]; [17] 6% | [6]; at 11.0 µM -5% | [6]; at 33.0 µM -13% | [6]; at 50.0 µM 23.1% | [6]; at 100.0 µM 60% | [7]; at 1.2 µM -1% | [7]; at 3.7 µM -14% | [7]; at 11.0 µM -21% | [7]; at 33.0 µM -16% | [8]; [17] 24% | [8]; at 50.0 µM 30.2% | [9]; at 1.2 µM -90% | [9]; at 3.7 µM -34% | [9]; at 11.0 µM -16% | [9]; at 33.0 µM -5% | [10]; [17] -5% | [10]; [18] 27% | [10]; at 50.0 µM 19.8% | [11]; at 1.2 µM -15% | [11]; at 3.7 µM -4% | [11]; [17] 30% | [11]; at 11.0 µM -8% | [11]; at 33.0 µM 3% | [11]; at 50.0 µM 22.4% | [12]; at 1.2 µM -24% | [12]; at 3.7 µM -18% | [12]; at 11.0 µM -17% | [12]; at 33.0 µM -10% | [13]; at 1.2 µM 12% | [13]; at 3.7 µM 35% | [13]; at 11.0 µM 50% | [13]; at 33.0 µM 58% | [14]; [17] 42% | [15]; at 1.2 µM -5% | [15]; at 3.7 µM -15% | [15]; at 11.0 µM -12% | [15]; at 33.0 µM 1%
active: [1]; at 100.0 µM 94% | [3]; at 100.0 µM 97% | [4]; at 100.0 µM 92% | [5]; at 50.0 µM 72.8% | [5]; at 100.0 µM 92% | [6]; [18] 92% | [7]; at 100.0 µM 88% | [8]; [18] 83% | [9]; at 100.0 µM 80% | [11]; [18] 100% | [11]; at 100.0 µM 73% | [12]; at 100.0 µM 91% | [13]; at 100.0 µM 93% | [14]; [18] 85% | [14]; at 50.0 µM 81.2% | [15]; at 100.0 µM 90%

CN1c2ccc(Cl)cc2C(=O)NC1c1ccc([N+](=O)[O-])s1 (stereo unspecified)
active: [1]; at 33.0 µM 97% | [1]; at 100.0 µM 97% | [2]; at 33.0 µM 92% | [2]; at 100.0 µM 96% | [4]; at 33.0 µM 97% | [4]; at 100.0 µM 96% | [5]; at 11.0 µM 72% | [5]; at 33.0 µM 97% | [5]; [18] 95% | [5]; at 50.0 µM 91.3% | [5]; at 100.0 µM 96% | [6]; at 33.0 µM 93% | [6]; [18] 95% | [6]; at 50.0 µM 93.2% | [6]; at 100.0 µM 96% | [7]; at 11.0 µM 71% | [7]; at 33.0 µM 96% | [7]; at 100.0 µM 97% | [8]; [18] 94% | [8]; at 50.0 µM 93.8% | [10]; [18] 96% | [10]; at 50.0 µM 91% | [11]; at 33.0 µM 93% | [11]; [18] 97% | [11]; at 50.0 µM 92.4% | [11]; at 100.0 µM 97% | [16]; at 33.0 µM 97% | [16]; at 100.0 µM 97% | [12]; at 33.0 µM 96% | [12]; at 100.0 µM 97% | [13]; at 33.0 µM 95% | [13]; at 100.0 µM 96% | [14]; [18] 98% | [14]; at 50.0 µM 92.8% | [15]; at 11.0 µM 81% | [15]; at 33.0 µM 96% | [15]; at 100.0 µM 97%
inactive: [1]; at 1.2 µM 27% | [1]; at 3.7 µM 30% | [1]; at 11.0 µM 65% | [2]; at 1.2 µM 5% | [2]; at 3.7 µM 1% | [2]; at 11.0 µM 17% | [3]; at 1.2 µM 0% | [3]; at 3.7 µM -4% | [3]; at 11.0 µM 18% | [3]; at 33.0 µM 61% | [3]; at 100.0 µM 67% | [4]; at 1.2 µM -5% | [4]; at 3.7 µM 8% | [4]; at 11.0 µM 23% | [5]; at 1.2 µM 20% | [5]; at 3.7 µM 39% | [5]; [17] 9% | [6]; at 1.2 µM -7% | [6]; at 3.7 µM -52% | [6]; [17] 19% | [6]; at 11.0 µM 14% | [7]; at 1.2 µM -8% | [7]; at 3.7 µM -3% | [8]; [17] -10% | [10]; [17] 37% | [11]; at 1.2 µM 0% | [11]; at 3.7 µM 2% | [11]; [17] -1% | [11]; at 11.0 µM 11% | [16]; at 1.2 µM 7% | [16]; at 3.7 µM 4% | [16]; at 11.0 µM 42% | [12]; at 1.2 µM 13% | [12]; at 3.7 µM 14% | [12]; at 11.0 µM 51% | [13]; at 1.2 µM -4% | [13]; at 3.7 µM 13% | [13]; at 11.0 µM 58% | [14]; [17] 2% | [15]; at 1.2 µM 3% | [15]; at 3.7 µM 25%
